Test results: PubChem BioAssay AID1117319 (Southern Research Institute, 2015)
“And” between values parts separate entries of the source, which are not always exact repeats. Identical values can stand only once. Out of some 260,000 compounds screened, about 1,500 (0.58%) were called active. Not shown: some 5% with an inconclusive outcome.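 The calls were made as follows: active = inhibition above a set limit at one or more doses, reproduced on every date tested; inconclusive = results disagree between test dates, or hit never tested in dose response; inactive = the rest.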 Only a sample is shown. Potency and affinity values are given separately.

target: Virion infectivity factor (Human immunodeficiency virus type 1 group M subtype B (isolate BH10)) + Virion infectivity factor (Human immunodeficiency virus type 1 group M subtype B (isolate BRU/LAI)) + Virion infectivity factor (Human immunodeficiency virus type 1 group M subtype B (isolate PCV12)) + Virion infectivity factor (Human immunodeficiency virus type 1 group M subtype B (isolate HXB2)) + DNA dC->dU-editing enzyme APOBEC-3G (Homo sapiens) (UniProt P69720+P69721+P69722+P69723+Q9HC16); test: inhibitors of Vif binding to APOBEC3G peptide, primary screen, biochemical, TR-FRET, GST-Vif 1-94, biotin-A3G peptide, dose response retest (AID 1117319); conditions: stronger effect = higher value;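 also: Vif residues 1-94 fused to GST binding biotinylated APOBEC3G peptide 110-148; 0% = full assay without inhibitor and 100% = GST in place of GST-Vif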

inhibition, inactive:
C/C(=N\NC=O)c1ccncc1 -3.47%
COc1ccc(CC(=O)N(C)C2CCCCC2)cc1S(=O)(=O)N1CCOCC1 1.22%
Cc1ccc2c(c1)c1c(n2C)C(=O)CCC1 -2%
Cc1ccc2c(C)c(C)c(=O)n(C)c2c1 -6.81%
COc1ccc2c(OC)cc(=O)n(C)c2c1 6.19%
COc1ccc2[nH]c3ccccc3c2c1 1.16%
COc1ccc2[nH]c(C)cc(=O)c2c1 -0.89%
COc1ccc2c(c1)c1ccccc1n2C 1.57%
Cc1cc(=O)n(C)c2ccccc12 -5.08%
Cc1ccc(C)c2c1c1ccccc1n2C -3.59%
Cc1c(NC(=O)c2cc(-c3ccccc3)nc3ccccc23)c(=O)n(-c2ccccc2)n1C -2.43%
CC1=C(C(=O)OCc2ccccc2)C(c2ccccc2Br)NC(=O)N1 (stereo unspecified) -2.14%
COc1ccccc1C(O)(c1ccccc1)C(CN1CCOCC1)c1ccccc1 (stereo unspecified) 3.77%
COc1ccc(NC(=O)c2cc(-c3ccccc3)nc3c2c(C)nn3-c2ccccc2)c(OC)c1 1.03%
COC(=O)Cc1[nH]nc2c1C(C1C=CCCC1)C(C#N)=C(N)O2 (stereo unspecified) 7.26%
COc1ccc(C2/C=C\CN(C(=O)C3CC3)[C@H](Cc3ccccc3)C(=O)N2Cc2ccc(F)cc2)cc1 (stereo partly specified) 7.45%
CC1CCN(C(=O)CSc2nnc(-c3ccncc3)n2C)CC1 8.77%
COc1cc(OC)cc(C(=O)NC2CCN(CCCOc3ccccc3)CC2)c1 -2.34%
CCN(CC(=O)Nc1ccc(NC(C)=O)cc1)C(=O)c1ccc2ccccc2c1 8.12%
Nc1c(C(=O)CSc2nnc(-c3ccccc3F)o2)c(=O)[nH]c(=O)n1C1CC1 -9.99%
CC(=O)n1c2ccccc2c2c1c1ccccc1n2C -6.7%
Cn1c2ccccc2c2c(=O)oc3ccccc3c21 -5.39%
CCOc1ccccc1NC(=O)Nc1cccc(S(N)(=O)=O)c1 1.28%
O=C(/C=C/c1ccccc1)c1ccc2c(c1)OCO2 -5.81%
Cc1sc2c(c1C)c(=O)n(-c1ccc(F)cc1)c(=O)n2CC(=O)NCc1ccco1 -4.06%
CCOc1ccc(-n2c(=O)c3c4c(sc3n(CC(=O)NCc3ccco3)c2=O)CCC4)cc1 -4.88%
C=CC(=O)N1C/C(=C/c2ccccc2)C(=O)/C(=C\c2ccccc2)C1 6.41%
CCOC(=O)N1C/C(=C\c2ccccc2)C(=O)/C(=C/c2ccccc2)C1 1.34%
CC(C)CCNC(=O)C(=O)NCc1ccccc1 21.7%
COc1ccc(NC(=O)COC(=O)CCSc2ccccc2)cc1 -0.53%
COc1ccc(NC(=O)CCSc2ccc(F)cc2)cc1 29.9%
CC(=O)c1ccc(OCc2cc(C(=O)N3CCC[C@H]3CO)no2)cc1 1.22%
CCn1c(COc2ccc3c(c2)OCO3)nnc1SCC(=O)O -4.1%
CCn1c(COc2ccc3c(c2)OCO3)nnc1SCC(=O)c1ccccc1 9%
O=C(/C=C/c1ccccc1Cl)Nc1ccccc1 -7.35%
COCCOc1ccc(C(F)(F)F)cc1N 16.5%
Nc1cc(OCC(F)(F)F)cc(OCC(F)(F)F)c1 2.81%
C=CCSc1nc2c(c(=O)[nH]c(=O)n2C)n1Cc1ccc(C)cc1 1.91%
CN1c2ccsc2/C(=N/Nc2ccc(F)cc2)CS1(=O)=O 12.5%
CN(C)c1ccc(NC(=O)CSc2nc3ccccc3c(=O)n2CC2CCCO2)cc1 (stereo unspecified) 1.51%
Cc1cc(NC(=O)CSc2nc3ccccc3c(=O)n2C2CCCC2)no1 3.03%
CCOC(=O)N1CCN(C(=O)CN(CC)S(=O)(=O)c2cc(C)ccc2OC)CC1 -2.01%
CC(=O)Nc1ccc2c3c(ccc([N+](=O)[O-])c13)CC2 1.46%
O=[N+]([O-])c1ccccc1Nc1ccccc1[N+](=O)[O-] -5.54%
COc1ccc(CCC(=O)N2CCCSC2=Nc2ccc(C(C)=O)cc2)cc1 11.6%
O=C1Cc2cc(O)ccc2O1 -1.58%
O=C(O)c1cccc2c1-c1ccc(Cl)cc1C2 -7.17%
Cc1cc2c(OCC(O)CN3CCCC3)cccc2[nH]1 (stereo unspecified) 2.52%
O=C(CCCc1cccs1)Nc1nc2c(s1)CCCC2 12.6%
CCOC(=O)c1ccc(NS(=O)(=O)c2ccc3c(c2)oc(=O)n3C)cc1 69.3%
CCOC(=O)c1ccc(NS(=O)(=O)c2ccc3[nH]c(=O)[nH]c3c2)cc1 5%
O=C(O)c1cc(OCc2ccccc2)cc(OCc2ccccc2)c1 1.18%
Cc1[nH]ccc(=O)c1OCc1ccccc1 6.47%
CCOc1cc(/C=C2/SC(=S)N(Cc3ccccc3)C2=O)ccc1O 6.48%
Cc1ccc(NC(=O)CSc2nnc(CNC(=O)c3ccco3)n2C)cc1C -4.15%
O=C(COC(=O)C1CC2CCCC(C1)C2=O)NNC(=O)c1ccccc1Br (stereo unspecified) -2.58%
COC(=O)[C@]1(C)N[C@H](CN(C)S(=O)(=O)c2ccc(C(C)(C)C)cc2)[C@@H]2C(=O)N(C)C(=O)[C@@H]21 3.98%
O=C1/C(=C/c2cccs2)SC(=S)N1C1CCS(=O)(=O)C1 (stereo unspecified) 0.42%
Cc1ccc(/C=C2\SC(=S)N(C3CCS(=O)(=O)C3)C2=O)o1 (stereo unspecified) -0.73%
O=C1/C(=C/c2ccccc2)SC(=S)N1C1CCS(=O)(=O)C1 (stereo unspecified) -6.69%
Cc1ccc(C(=O)N/C(=C/c2ccco2)C(=O)NC2CCS(=O)(=O)C2)cc1 (stereo unspecified) -1.97%
Cc1cc(C)n(/N=C/c2ccco2)c(=O)c1C#N 11.3%
Cc1ccc(/C=C2\SC(=S)N(C3CCS(=O)(=O)C3)C2=O)cc1 (stereo unspecified) 6.18%
CC1c2ccccc2N(NC(=O)Cc2ccccc2)C1C (stereo unspecified) 1.5%
CC(=O)c1ccc(N2CCN(C(=O)c3ccc(OCc4c(C)noc4C)cc3)CC2)cc1 -23.2%
CCn1c(SCC(=O)NNC(=O)Cc2ccccc2)nnc1-c1ccccc1 6.74%
CNc1ccc(OC)cc1-n1cnc(-c2ccc([N+](=O)[O-])cc2)c1 -2.92%
O=C(NCc1ccccn1)C(=O)NCc1ccccn1 5.11%
O=C(NCc1ccccn1)/C(=N/O)c1ccccc1 1.42%
Cn1nc(C(C)(C)C)cc1C(=O)NCc1ccc2c(c1)OCO2 5.42%
Cc1c(C(=O)O)cccc1-c1ccc(/C=C2/NC(=O)N(c3ccccc3)C2=O)o1 18.3%
O=C(O)c1ccc(COc2ccccc2/C=C2/NC(=O)N(c3cccc(Cl)c3)C2=O)cc1 32.2%
O=C(O)c1cccc(-n2cccc2/C=C2/NC(=O)N(c3ccc(Cl)cc3)C2=O)c1 -7.27%
O=C(O)c1cc(-c2ccc(/C=C3\NC(=O)N(c4ccccc4)C3=O)o2)ccc1Cl 25.2%
O=C(O)c1ccc(COc2ccc3ccccc3c2/C=C2/NC(=O)N(c3ccccc3)C2=O)cc1 24.9%
N#C/C(=C/c1cccn1-c1cccc(C(=O)O)c1)c1ccc(F)cc1 0.42%
N#CC(C#N)=Cc1cccn1-c1ccc(S(N)(=O)=O)cc1 -2.79%
O=C1N/C(=C/c2cccn2-c2ccccc2)C(=O)N1Cc1ccccc1F 0%
Cn1c(C(=O)NCc2cccs2)cc2oc3ccccc3c21 2.73%
O=C(NC1(C(F)(F)F)NC(=O)N(CC2CCCCC2)C1=O)c1ccco1 (stereo unspecified) 9.27%
CCN(C(=O)c1cn(C)c(=O)c2ccccc12)c1ccccc1F -11.6%
Cn1cc(CCNCc2cn[nH]c2-c2ccc(-c3ccccc3)cc2)cn1 -3.24%
CC(C)Cc1cc(C(=O)O)c2ccccc2n1 5.6%
CCn1c(Cc2ccccc2)nnc1SCC(=O)Nc1ccc(C)cc1 -8.39%
CC(C)c1ccc(NC(=O)Cc2cn(C)c3ccccc23)cc1 4.75%
CCc1ccccc1NC(=O)Cc1cn(C)c2ccccc12 -13.9%
Cc1ccc(-c2nnn(CC(=O)N(c3ccccc3)C(C(=O)NC3CCCC3)c3ccco3)n2)o1 (stereo unspecified) -1.78% and -5.18%
Cc1ccc(N(C(=O)Cn2nnc(-c3ccc(C)o3)n2)C(C(=O)NC2CCCC2)c2ccco2)cc1 (stereo unspecified) 1.99% and -5.57%
COCCN(Cc1ccc(C)c(Br)c1)C(=O)Cn1cnc(S(=O)(=O)N2CCCC2)c1 27.4%
CC(C)CCNC(=O)c1cccnc1Sc1ccccc1 -0.39%
CN(C)C(CNC(=O)c1ccccc1C(F)(F)F)c1ccco1 (stereo unspecified) 19%
Cc1ccc(C(C)C)cc1OCCCCN1CCCC1 -6.06%
Cc1ccc(S(=O)(=O)NC(=O)Nc2c(C)cccc2C)cc1 -2.09%
CCOC(=O)/C=C1\SCC(=O)N1CC(=O)NC(C)C 0.13%
CCOC(=O)/C=C1\SCC(=O)N1CC(=O)NC(C)c1ccccc1 (stereo unspecified) -4.1%
O=C(CSc1nc2ccccc2n1Cc1ccccc1)N/N=C/c1ccccc1C(=O)O -4.24%
